Data: PubChem BioAssay AID1159580 (chemical genetic matrix, 2015)
“And” between values parts separate entries of the source, which are not always exact repeats. Identical values can stand only once. Hit rate of the full screen: of about 5,500 compounds, about 2,000 (36%) were called active. Inconclusive results (about 18%) are left out. Cut-off read from the data, not from the text of the source: active = normalized growth mostly below about 0.91 (no sharp cut-off); inconclusive = no clear call, values can overlap the other calls; inactive = mostly above about 0.92. This is one part of the list.

Assay: chemical genetic growth profiling, strain panel (AID 1159580);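 note: tested at 20 µM; growth read once vehicle control cultures reached saturation at 30 °C; 1 = growth at the plate median or of vehicle wells; lower values mean less growth of the strain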
Conditions: growth OD

Measured: normalized growth

CN=C(NC#N)NCCSCc1nc[nH]c1C
inactive: S. cerevisiae deletion strains, locus YJR075W, strain HOC1, stronger effect = lower value 1.01 | S. cerevisiae deletion strains, locus YKL009W, strain mrt4, stronger effect = lower value 1.03 | S. cerevisiae deletion strains, locus YKL068W, stronger effect = lower value 0.992 | S. cerevisiae deletion strains, locus YKL085W, strain MDH1 (second series), stronger effect = lower value 0.992 | S. cerevisiae deletion strains, locus YKL085W, strain MDH1, stronger effect = lower value 0.992 | S. cerevisiae deletion strains, locus YKL160W, strain elf1, stronger effect = lower value 0.986 | S. cerevisiae deletion strains, locus YKL190W, strain CNB1, stronger effect = lower value 1 | S. cerevisiae deletion strains, locus YKR001C, strain vps1, stronger effect = lower value 0.998 | S. cerevisiae deletion strains, locus YKR026C, strain gcn3, stronger effect = lower value 1 | S. cerevisiae deletion strains, locus YKR091W, strain srl3, stronger effect = lower value 1 | S. cerevisiae deletion strains, locus YLL001W, strain dnm1, stronger effect = lower value 1 | S. cerevisiae deletion strains, locus YLL026W, stronger effect = lower value 0.997 | S. cerevisiae deletion strains, locus YLL041C, strain sdh2, stronger effect = lower value 1 | S. cerevisiae deletion strains, locus YLR027C, strain aat2, stronger effect = lower value 1.01 | S. cerevisiae deletion strains, locus YLR039C, strain RIC1, stronger effect = lower value 1 | S. cerevisiae deletion strains, locus YLR058C, strain SHM2, stronger effect = lower value 0.989 | S. cerevisiae deletion strains, locus YLR102C, strain apc9, stronger effect = lower value 0.985 | S. cerevisiae deletion strains, locus YLR113W, strain HOG1, stronger effect = lower value 1.03 | S. cerevisiae deletion strains, locus YLR221C, strain rsa3, stronger effect = lower value 0.986 | S. cerevisiae deletion strains, locus YLR258W, strain gsy2, stronger effect = lower value 1.02 | S. cerevisiae deletion strains, locus YLR262C, strain YPT6 (second series), stronger effect = lower value 1.01 | S. cerevisiae deletion strains, locus YLR262C, strain YPT6, stronger effect = lower value 1.01 | S. cerevisiae deletion strains, locus YLR268W, strain sec22, stronger effect = lower value 0.955 | S. cerevisiae deletion strains, locus YLR320W, strain mms22, stronger effect = lower value 0.982 | S. cerevisiae deletion strains, locus YLR330W, strain CHS5, stronger effect = lower value 0.991 | S. cerevisiae deletion strains, locus YLR342W, strain FKS1 (second series), stronger effect = lower value 1.01 | S. cerevisiae deletion strains, locus YLR342W, strain FKS1, stronger effect = lower value 1 | S. cerevisiae deletion strains, locus YLR357W, strain rsc2, stronger effect = lower value 0.979 | S. cerevisiae deletion strains, locus YLR370C, strain arc18, stronger effect = lower value 1.01 | S. cerevisiae deletion strains, locus YLR371W, strain rom2, stronger effect = lower value 0.993 | S. cerevisiae deletion strains, locus YLR384C, strain iki3, stronger effect = lower value 0.998 | S. cerevisiae deletion strains, locus YLR418C, strain cdc73, stronger effect = lower value 1.03 | S. cerevisiae deletion strains, locus YML016C, strain PPZ1, stronger effect = lower value 0.997 | S. cerevisiae deletion strains, locus YML032C, strain rad52, stronger effect = lower value 0.986 | S. cerevisiae deletion strains, locus YML120C, strain ndi1, stronger effect = lower value 0.993 | S. cerevisiae deletion strains, locus YML124C, strain tub3, stronger effect = lower value 0.98 | S. cerevisiae deletion strains, locus YMR058W, strain fet3, stronger effect = lower value 1 | S. cerevisiae deletion strains, locus YMR078C, strain ctf18, stronger effect = lower value 0.986 | S. cerevisiae deletion strains, locus YMR125W, strain sto1, stronger effect = lower value 0.996 | S. cerevisiae deletion strains, locus YMR129W, stronger effect = lower value 1 | S. cerevisiae deletion strains, locus YMR205C, strain PFK2, stronger effect = lower value 0.994 | S. cerevisiae deletion strains, locus YMR223W, strain ubp8, stronger effect = lower value 1.02 | S. cerevisiae deletion strains, locus YMR231W, strain pep5, stronger effect = lower value 0.999 | S. cerevisiae deletion strains, locus YMR263W, strain SAP30, stronger effect = lower value 0.998 | S. cerevisiae deletion strains, locus YMR307W, strain GAS1, stronger effect = lower value 1 | S. cerevisiae deletion strains, locus YNL067W, strain RPL9B, stronger effect = lower value 1 | S. cerevisiae deletion strains, locus YNL071W, strain lat1, stronger effect = lower value 1.01 | S. cerevisiae deletion strains, locus YNL128W, strain TEP1, stronger effect = lower value 0.991 | S. cerevisiae deletion strains, locus YNL153C, strain GIM3, stronger effect = lower value 0.994 and 1.05 | S. cerevisiae deletion strains, locus YNL175C, strain NOP13, stronger effect = lower value 1 | S. cerevisiae deletion strains, locus YNL183C, strain NPR1, stronger effect = lower value 1 | S. cerevisiae deletion strains, locus YNL197C, strain WHI3, stronger effect = lower value 1.02 | S. cerevisiae deletion strains, locus YNL209W, strain ssb2, stronger effect = lower value 1 | S. cerevisiae deletion strains, locus YNL224C, strain SQS1, stronger effect = lower value 0.993 | S. cerevisiae deletion strains, locus YNL233W, strain BNI4, stronger effect = lower value 0.988 | S. cerevisiae deletion strains, locus YNL248C, strain rpa49, stronger effect = lower value 0.996 | S. cerevisiae deletion strains, locus YNL250W, strain rad50, stronger effect = lower value 0.953 | S. cerevisiae deletion strains, locus YNL271C, strain bni1, stronger effect = lower value 0.965 | S. cerevisiae deletion strains, locus YNL298W, strain CLA4, stronger effect = lower value 0.971 | S. cerevisiae deletion strains, locus YNL307C, strain MCK1, stronger effect = lower value 0.996 | S. cerevisiae deletion strains, locus YNL322C, strain KRE1 (second series), stronger effect = lower value 0.989 | S. cerevisiae deletion strains, locus YNL322C, strain KRE1, stronger effect = lower value 1 | S. cerevisiae deletion strains, locus YNR049C, strain mso1, stronger effect = lower value 1 | S. cerevisiae deletion strains, locus YNR052C, strain pop2, stronger effect = lower value 1 | S. cerevisiae deletion strains, locus YOL006C, strain TOP1, stronger effect = lower value 1.01 | S. cerevisiae deletion strains, locus YOL012C, strain htz1 0.875 | S. cerevisiae deletion strains, locus YOL147C, strain pex11, stronger effect = lower value 0.973 | S. cerevisiae deletion strains, locus YOR001W, strain rrp6, stronger effect = lower value 0.999 | S. cerevisiae deletion strains, locus YOR061W, strain CKA2, stronger effect = lower value 0.99 | S. cerevisiae deletion strains, locus YOR069W, strain VPS5, stronger effect = lower value 0.99 | S. cerevisiae deletion strains, locus YOR070C, strain gyp1, stronger effect = lower value 0.996 | S. cerevisiae deletion strains, locus YOR080W, strain dia2, stronger effect = lower value 1 | S. cerevisiae deletion strains, locus YOR083W, strain WHI5 (second series), stronger effect = lower value 1.04 | S. cerevisiae deletion strains, locus YOR083W, strain WHI5, stronger effect = lower value 0.981 | S. cerevisiae deletion strains, locus YOR106W, strain vam3, stronger effect = lower value 0.979 | S. cerevisiae deletion strains, locus YOR136W, strain idh2, stronger effect = lower value 0.994 | S. cerevisiae deletion strains, locus YOR144C, strain elg1, stronger effect = lower value 0.983 | S. cerevisiae deletion strains, locus YOR184W, strain ser1, stronger effect = lower value 0.993 | S. cerevisiae deletion strains, locus YOR231W, strain MKK1, stronger effect = lower value 1.03 | S. cerevisiae deletion strains, locus YOR265W, strain rbl2, stronger effect = lower value 0.999 | S. cerevisiae deletion strains, locus YOR270C, strain vph1, stronger effect = lower value 1.02 | S. cerevisiae deletion strains, locus YOR290C, strain snf2, stronger effect = lower value 0.972 | S. cerevisiae deletion strains, locus YOR316C, strain cot1, stronger effect = lower value 0.991 | S. cerevisiae deletion strains, locus YPL051W, strain arl3, stronger effect = lower value 0.991 | S. cerevisiae deletion strains, locus YPL055C, strain LGE1, stronger effect = lower value 1.05 | S. cerevisiae deletion strains, locus YPL078C, strain atp4, stronger effect = lower value 1.01 | S. cerevisiae deletion strains, locus YPL106C, strain sse1, stronger effect = lower value 0.972 | S. cerevisiae deletion strains, locus YPL240C, strain hsp82, stronger effect = lower value 1 | S. cerevisiae deletion strains, locus YPL241C, strain CIN2, stronger effect = lower value 0.995 and 1.01 | S. cerevisiae deletion strains, locus YPL256C, strain CLN2, stronger effect = lower value 1.06 | S. cerevisiae deletion strains, locus YPR119W, strain clb2, stronger effect = lower value 0.978 | S. cerevisiae deletion strains, locus YPR141C, strain kar3, stronger effect = lower value 0.97 | S. cerevisiae deletion strains, locus YPR163C, strain tif3, stronger effect = lower value 0.984 | S. cerevisiae deletion strains, locus YPR167C, strain met16, stronger effect = lower value 0.986 | S. cerevisiae deletion strains, strain wtn01, stronger effect = lower value 1.01 | S. cerevisiae strains, strain wild type, stronger effect = lower value 0.998
